Test results: the supplement of paper PMC10849652
Of roughly 7,900 targets only a part is listed; those with a hit were picked by preference. About 0.6% of all pairs of compound and target were hits.

How the values were obtained:
Assay in all cases: log2 fold change, soluble protein after heating vs DMSO (PISA); higher = thermal stabilisation; K562 cells, 10 uM, 30 min; active = over 0.2 and 3.5 SD of the protein, either way, in both replicates (recomputed)
[1] = compound: C1=CC=C(C=C1)[C@H](COC2=CC3=C(C=C2)NC(=O)N3)NC(=O)C4=CC=CN(C4=O)CC5=CC(=C(C=C5)F)F
Procedure, shortened: (§1)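 For each measurement, 10 μM compound was applied for 30 min to K562 cells at 2×10^6 cells/mL. Aliquots were heated for 3 min across 48°C-58°C, pooled, and extracted in PBS with 0.5% NP-40 at 4°C; the supernatant after 21,000xg for 90 min was soluble protein. This was quantified by TMTpro 16plex LC-MS/MS with channel sums equalised, and thermal stability was reported relative to control samples from duplicates, on a log2 fold-change scale.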

[2] = compound: CC1=C(SC2=C1C(=N[C@H](C3=NN=C(N32)C)CC(=O)N)C4=CC=C(C=C4)Cl)C
Procedure, shortened: as §1

[3] = compound: CC1=C2C(=CC=C1)N=C(N(C2=O)C3=CC=CC=C3C)CN4C=NC5=C(N=CN=C54)N
Procedure, shortened: as §1

[4] = compound: Cc1sc2c(c1C)C(c1ccc(Cl)cc1)=N[C@@H](CC(=O)OC(C)(C)C)c1nnc(C)n1-2
Procedure, shortened: as §1

[5] = compound: c1ccc([C@@H]2C[C@H]2NC2CCNCC2)cc1
Procedure, shortened: as §1

Measured: log2 fold change

WARS1 (UniProt G3V227)
inactive: [1] 0.09 | [2] -0.089 | [3] 0.042 | [4] 0.333 | [5] -0.185

VPS16 (UniProt Q9H269)
inactive: [1] -0.188 | [2] 0.048 | [3] 0.106 | [4] -0.021 | [5] -0.038

TRIP10 (UniProt Q15642)
inactive: [1] 0.016 | [2] 0.005 | [3] 0.081 | [4] 0.014 | [5] 0.037

XPNPEP1 isoform 3 (UniProt Q9NQW7)
inactive: [1] -0.017 | [2] 0.081 | [3] 0.021 | [4] 0.002 | [5] -0.029

WDR18 (UniProt Q9BV38)
inactive: [1] 0 | [2] 0.011 | [3] -0.019 | [4] -0.037 | [5] 0.019

WDR62 isoform 4 (UniProt O43379)
inactive: [1] 0.007 | [2] 0.027 | [3] 0.031 | [4] 0.004 | [5] 0.009

TOM1 isoform 2 (UniProt O60784)
UniProt O60784, sequence (O60784 whole entry, looked up): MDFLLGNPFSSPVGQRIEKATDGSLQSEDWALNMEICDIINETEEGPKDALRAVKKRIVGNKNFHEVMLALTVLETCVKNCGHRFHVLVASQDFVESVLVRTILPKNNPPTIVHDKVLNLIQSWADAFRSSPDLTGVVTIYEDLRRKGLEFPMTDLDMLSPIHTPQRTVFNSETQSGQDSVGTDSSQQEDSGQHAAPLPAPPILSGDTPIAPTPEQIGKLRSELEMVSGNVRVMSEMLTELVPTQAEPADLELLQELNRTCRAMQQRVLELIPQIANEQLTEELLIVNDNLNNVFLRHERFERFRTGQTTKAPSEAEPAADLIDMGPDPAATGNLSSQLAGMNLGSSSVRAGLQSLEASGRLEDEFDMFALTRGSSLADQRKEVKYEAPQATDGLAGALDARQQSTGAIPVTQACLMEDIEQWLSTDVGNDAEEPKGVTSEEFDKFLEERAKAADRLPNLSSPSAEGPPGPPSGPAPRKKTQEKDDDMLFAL
inactive: [1] 0.044 | [2] 0.001 | [3] -0.074 | [4] 0.046 | [5] 0.008

TMTC3 (UniProt Q6ZXV5)
inactive: [1] -0.012 | [2] 0.019 | [3] 0.011 | [4] -0.034 | [5] 0.005

TRAPPC13 isoform 5 (UniProt A5PLN9)
inactive: [1] -0.055 | [2] 0.154 | [3] 0.08 | [4] -0.013 | [5] -0.017

TRAPPC8 (UniProt Q9Y2L5)
inactive: [1] -0.01 | [2] 0.05 | [3] 0.046 | [4] 0.012 | [5] -0.018

UFM1 isoform 2 (UniProt P61960)
UniProt P61960, sequence (P61960 whole entry, looked up): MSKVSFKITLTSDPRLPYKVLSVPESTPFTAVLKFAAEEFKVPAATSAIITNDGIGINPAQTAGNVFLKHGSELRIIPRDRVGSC
inactive: [1] -0.032 | [2] -0.009 | [3] 0.066 | [4] -0.069 | [5] -0.048

TNPO2 (UniProt O14787)
UniProt O14787, sequence (O14787 whole entry, looked up): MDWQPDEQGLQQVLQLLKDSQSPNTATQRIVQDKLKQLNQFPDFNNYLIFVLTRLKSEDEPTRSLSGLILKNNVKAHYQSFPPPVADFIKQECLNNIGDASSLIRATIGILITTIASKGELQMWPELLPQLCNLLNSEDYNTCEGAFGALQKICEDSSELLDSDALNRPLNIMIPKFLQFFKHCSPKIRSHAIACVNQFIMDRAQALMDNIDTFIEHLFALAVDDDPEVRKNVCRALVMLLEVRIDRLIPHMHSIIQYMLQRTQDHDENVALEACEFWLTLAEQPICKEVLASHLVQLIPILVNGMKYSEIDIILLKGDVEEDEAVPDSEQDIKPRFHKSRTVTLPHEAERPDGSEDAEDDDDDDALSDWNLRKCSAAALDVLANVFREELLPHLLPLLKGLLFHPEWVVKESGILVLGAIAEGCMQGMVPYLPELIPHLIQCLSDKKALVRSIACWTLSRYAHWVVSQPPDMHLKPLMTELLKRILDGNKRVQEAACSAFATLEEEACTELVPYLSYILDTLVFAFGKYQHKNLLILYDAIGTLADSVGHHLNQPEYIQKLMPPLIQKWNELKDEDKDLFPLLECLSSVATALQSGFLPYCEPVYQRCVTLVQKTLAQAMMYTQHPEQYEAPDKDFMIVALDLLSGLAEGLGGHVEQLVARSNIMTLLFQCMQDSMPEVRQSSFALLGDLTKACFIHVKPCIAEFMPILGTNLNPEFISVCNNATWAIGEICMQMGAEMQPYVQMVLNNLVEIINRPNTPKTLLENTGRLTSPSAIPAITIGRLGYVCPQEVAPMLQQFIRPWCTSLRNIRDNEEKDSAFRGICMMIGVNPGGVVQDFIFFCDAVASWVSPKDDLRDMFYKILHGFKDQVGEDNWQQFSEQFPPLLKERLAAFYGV
inactive: [1] -0.067 | [2] 0.03 | [3] 0.158 | [4] -0.051 | [5] -0.005

TRAPPC6B (UniProt Q86SZ2)
inactive: [1] -0.007 | [2] 0.061 | [3] 0.048 | [4] -0.033 | [5] -0.013

TTI2 (UniProt Q6NXR4)
inactive: [1] 0.07 | [2] 0.027 | [3] 0.031 | [4] 0.028 | [5] 0.041

VPS28 (UniProt Q9UK41)
UniProt Q9UK41, sequence (Q9UK41 whole entry, looked up): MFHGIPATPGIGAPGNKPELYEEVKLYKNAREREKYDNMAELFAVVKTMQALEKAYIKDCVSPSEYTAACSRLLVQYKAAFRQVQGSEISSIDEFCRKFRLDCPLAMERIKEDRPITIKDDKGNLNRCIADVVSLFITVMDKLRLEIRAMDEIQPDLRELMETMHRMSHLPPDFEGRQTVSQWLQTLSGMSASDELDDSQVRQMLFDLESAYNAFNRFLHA
inactive: [1] -0.075 | [2] 0.023 | [3] 0.064 | [4] 0.011 | [5] -0.01

UTP14A (UniProt Q9BVJ6)
UniProt Q9BVJ6, sequence (Q9BVJ6 whole entry, looked up): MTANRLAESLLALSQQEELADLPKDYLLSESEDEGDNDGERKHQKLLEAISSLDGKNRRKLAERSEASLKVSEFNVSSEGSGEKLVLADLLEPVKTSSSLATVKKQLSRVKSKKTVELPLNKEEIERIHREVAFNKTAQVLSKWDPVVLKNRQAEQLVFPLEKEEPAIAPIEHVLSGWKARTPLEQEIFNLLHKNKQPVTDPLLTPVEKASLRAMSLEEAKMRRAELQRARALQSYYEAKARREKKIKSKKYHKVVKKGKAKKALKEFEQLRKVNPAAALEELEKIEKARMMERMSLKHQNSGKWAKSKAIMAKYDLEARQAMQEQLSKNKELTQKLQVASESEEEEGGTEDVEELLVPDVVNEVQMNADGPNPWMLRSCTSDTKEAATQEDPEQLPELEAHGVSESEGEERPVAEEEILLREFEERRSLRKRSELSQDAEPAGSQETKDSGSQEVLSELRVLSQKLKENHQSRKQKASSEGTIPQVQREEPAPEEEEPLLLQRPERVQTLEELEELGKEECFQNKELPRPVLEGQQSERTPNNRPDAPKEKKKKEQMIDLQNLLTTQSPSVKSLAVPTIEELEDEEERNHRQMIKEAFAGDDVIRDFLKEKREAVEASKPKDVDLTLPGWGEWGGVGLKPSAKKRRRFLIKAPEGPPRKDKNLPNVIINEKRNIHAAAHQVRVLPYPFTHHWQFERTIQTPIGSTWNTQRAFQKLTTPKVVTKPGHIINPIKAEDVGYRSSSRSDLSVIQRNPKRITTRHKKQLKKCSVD
inactive: [1] 0.039 | [2] -0.276 | [3] -0.154 | [4] 0.124 | [5] 0.029

TMEM120A (UniProt Q9BXJ8)
UniProt Q9BXJ8, sequence (Q9BXJ8 whole entry, looked up): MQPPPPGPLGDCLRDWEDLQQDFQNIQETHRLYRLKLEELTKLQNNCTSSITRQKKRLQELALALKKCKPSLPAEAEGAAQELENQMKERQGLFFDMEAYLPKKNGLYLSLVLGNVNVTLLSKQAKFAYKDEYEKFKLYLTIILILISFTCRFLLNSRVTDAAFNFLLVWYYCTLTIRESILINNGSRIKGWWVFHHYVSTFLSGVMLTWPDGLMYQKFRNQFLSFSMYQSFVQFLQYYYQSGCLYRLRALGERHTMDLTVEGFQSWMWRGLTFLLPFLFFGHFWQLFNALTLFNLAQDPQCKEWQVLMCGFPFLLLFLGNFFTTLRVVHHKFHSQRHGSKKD
inactive: [1] -0.126 | [2] 0.056 | [3] 0.012 | [4] -0.11 | [5] -0.049

TXNIP (UniProt Q9H3M7)
UniProt Q9H3M7, sequence (Q9H3M7 whole entry, looked up): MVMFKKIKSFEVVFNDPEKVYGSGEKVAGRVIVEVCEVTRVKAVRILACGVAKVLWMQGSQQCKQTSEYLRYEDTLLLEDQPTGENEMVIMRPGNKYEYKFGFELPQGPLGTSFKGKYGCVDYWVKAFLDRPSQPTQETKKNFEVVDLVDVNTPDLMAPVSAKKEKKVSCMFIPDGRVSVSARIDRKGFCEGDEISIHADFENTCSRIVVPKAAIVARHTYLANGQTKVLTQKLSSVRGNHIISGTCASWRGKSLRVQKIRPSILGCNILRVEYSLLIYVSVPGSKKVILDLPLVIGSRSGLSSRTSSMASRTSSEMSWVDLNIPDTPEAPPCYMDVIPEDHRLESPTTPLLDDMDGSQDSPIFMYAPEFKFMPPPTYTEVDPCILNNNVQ
inactive: [1] -0.011 | [2] 0.148 | [3] -0.012 | [4] -0.039 | [5] -0.099

TPR (UniProt P12270)
inactive: [1] 0.053 | [2] 0.014 | [3] 0.001 | [4] 0.083 | [5] 0.043

TMEM9B (UniProt Q9NQ34)
inactive: [1] 0.043 | [2] 0.074 | [3] 0.093 | [4] -0.041 | [5] -0.011

VARS2, A0A0G2JL52
inactive: [1] -0.006 | [2] 0.006 | [3] 0.044 | [4] -0.004 | [5] -0.015

TOMM5 isoform 2 (UniProt Q8N4H5)
UniProt Q8N4H5, sequence (Q8N4H5 whole entry, looked up): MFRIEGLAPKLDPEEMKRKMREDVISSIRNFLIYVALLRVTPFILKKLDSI
inactive: [1] 0.034 | [2] 0.047 | [3] -0.032 | [4] -0.029 | [5] 0.005

TMEM223 (UniProt A0PJW6)
UniProt A0PJW6, sequence (A0PJW6 whole entry, looked up): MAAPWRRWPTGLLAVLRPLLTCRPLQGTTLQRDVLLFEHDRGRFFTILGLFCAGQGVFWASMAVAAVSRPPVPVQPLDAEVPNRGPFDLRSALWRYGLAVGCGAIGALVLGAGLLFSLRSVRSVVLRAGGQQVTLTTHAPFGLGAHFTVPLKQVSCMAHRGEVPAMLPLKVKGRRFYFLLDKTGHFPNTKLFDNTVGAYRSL
inactive: [1] 0.069 | [2] -0.045 | [3] 0.118 | [4] 0.03 | [5] -0.024

TP53BP1 isoform 2 (UniProt Q12888)
inactive: [1] -0.025 | [2] -0.016 | [3] 0.025 | [4] 0.001 | [5] 0.032

UNC119B (UniProt A6NIH7)
inactive: [1] -0.093 | [2] -0.013 | [3] 0.094 | [4] -0.016 | [5] -0.009

UTP3 (UniProt Q9NQZ2)
inactive: [1] 0.049 | [2] -0.312 | [3] -0.041 | [4] 0.042 | [5] -0.007

VPS53 isoform 4 (UniProt Q5VIR6)
UniProt Q5VIR6, sequence (Q5VIR6 whole entry, looked up): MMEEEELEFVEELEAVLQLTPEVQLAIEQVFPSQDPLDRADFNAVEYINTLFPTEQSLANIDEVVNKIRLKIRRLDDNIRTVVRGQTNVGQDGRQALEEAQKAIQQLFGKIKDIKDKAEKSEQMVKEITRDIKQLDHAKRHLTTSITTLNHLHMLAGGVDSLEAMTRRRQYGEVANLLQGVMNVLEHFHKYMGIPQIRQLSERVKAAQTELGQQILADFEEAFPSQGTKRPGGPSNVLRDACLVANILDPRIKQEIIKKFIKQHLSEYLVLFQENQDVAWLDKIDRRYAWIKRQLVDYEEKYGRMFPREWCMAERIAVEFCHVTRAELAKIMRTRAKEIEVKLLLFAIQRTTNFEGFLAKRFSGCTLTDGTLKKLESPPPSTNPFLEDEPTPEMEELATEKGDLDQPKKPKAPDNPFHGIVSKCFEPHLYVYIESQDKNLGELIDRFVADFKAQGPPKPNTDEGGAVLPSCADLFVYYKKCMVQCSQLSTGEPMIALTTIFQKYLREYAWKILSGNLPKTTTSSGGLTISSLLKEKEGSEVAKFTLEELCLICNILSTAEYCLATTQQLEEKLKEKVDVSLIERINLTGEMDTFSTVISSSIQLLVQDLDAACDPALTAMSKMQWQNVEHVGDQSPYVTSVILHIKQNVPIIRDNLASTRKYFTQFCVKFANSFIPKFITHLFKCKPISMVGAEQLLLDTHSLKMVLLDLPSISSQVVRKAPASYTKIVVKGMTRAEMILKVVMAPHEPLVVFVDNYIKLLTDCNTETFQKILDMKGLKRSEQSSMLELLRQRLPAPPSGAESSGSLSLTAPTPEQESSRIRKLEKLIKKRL
inactive: [1] -0.009 | [2] 0.02 | [3] 0.049 | [4] -0.006 | [5] -0.007

TTC4 (UniProt O95801)
UniProt O95801, sequence (O95801 whole entry, looked up): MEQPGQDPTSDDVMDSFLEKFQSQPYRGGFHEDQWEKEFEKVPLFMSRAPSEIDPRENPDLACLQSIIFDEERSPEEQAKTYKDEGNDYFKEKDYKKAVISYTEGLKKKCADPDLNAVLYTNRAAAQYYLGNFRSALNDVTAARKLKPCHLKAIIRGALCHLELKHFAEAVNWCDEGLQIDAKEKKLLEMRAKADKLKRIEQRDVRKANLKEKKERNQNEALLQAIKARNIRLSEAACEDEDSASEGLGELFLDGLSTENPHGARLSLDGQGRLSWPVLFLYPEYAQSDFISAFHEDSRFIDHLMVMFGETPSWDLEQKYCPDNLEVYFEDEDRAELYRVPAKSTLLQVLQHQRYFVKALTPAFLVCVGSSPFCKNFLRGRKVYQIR
inactive: [1] -0.089 | [2] -0.008 | [3] 0.099 | [4] 0.022 | [5] -0.029

TNPO1 (UniProt Q92973)
inactive: [1] -0.017 | [2] 0.008 | [3] -0.012 | [4] -0.009 | [5] 0.018

VPS13B (UniProt Q7Z7G8)
inactive: [1] 0 | [2] -0.008 | [3] 0.068 | [4] -0.057 | [5] 0.031

TMEM214 (UniProt Q6NUQ4)
inactive: [1] 0.023 | [2] 0.044 | [3] 0.005 | [4] -0.002 | [5] -0.024

VPS52 (UniProt Q8N1B4)
inactive: [1] 0.068 | [2] 0.036 | [3] 0.137 | [4] -0.057 | [5] -0.028

VPS50 (UniProt Q96JG6)
inactive: [1] -0.039 | [2] 0.055 | [3] 0.022 | [4] -0.013 | [5] 0.01

WASHC5 (UniProt Q12768)
inactive: [1] 0.034 | [2] 0.042 | [3] 0.09 | [4] 0.003 | [5] -0.041

TOE1 (UniProt Q96GM8)
inactive: [1] 0.049 | [2] -0.036 | [3] -0.095 | [4] 0.065 | [5] 0.014

TMEM128 (UniProt Q5BJH2)
inactive: [1] -0.038 | [2] -0.001 | [3] 0.185 | [4] -0.1 | [5] 0

WASHC2C, A0A096LPC5
inactive: [1] 0.015 | [2] 0.012 | [3] 0.008 | [4] 0.027 | [5] 0.001

USP15 (UniProt Q9Y4E8)
inactive: [1] -0.038 | [2] 0.035 | [3] 0.059 | [4] 0.008 | [5] -0.016

TRMT61A (UniProt Q96FX7)
inactive: [1] 0.157 | [2] -0.033 | [3] -0.051 | [4] 0.141 | [5] -0.049

TMEM268 isoform 3 (UniProt Q5VZI3)
inactive: [1] -0.008 | [2] 0 | [4] 0.151 | [5] 0.063

TRIQK (UniProt Q629K1)
inactive: [1] 0.098 | [2] 0.028 | [4] -0.052 | [5] 0.048

ULBP1 (UniProt Q9BZM6)
UniProt Q9BZM6, sequence (Q9BZM6 whole entry, looked up): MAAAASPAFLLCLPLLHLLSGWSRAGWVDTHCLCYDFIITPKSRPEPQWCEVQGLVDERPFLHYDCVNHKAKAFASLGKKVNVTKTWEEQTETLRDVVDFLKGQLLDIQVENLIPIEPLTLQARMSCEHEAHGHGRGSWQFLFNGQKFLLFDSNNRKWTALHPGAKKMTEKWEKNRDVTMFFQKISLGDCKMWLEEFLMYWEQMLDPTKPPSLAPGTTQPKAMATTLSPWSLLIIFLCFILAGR
inactive: [2] 0.014 | [3] -0.001 | [4] -0.036 | [5] -0.038

TXNRD1 isoform 7 (UniProt Q16881)
inactive: [1] 0.046 | [3] 0.138

UBE2J1 (UniProt Q9Y385)
inactive: [1] -0.061 | [2] -0.011 | [3] 0.05 | [4] -0.039 | [5] -0.068

XRCC1 (UniProt P18887)
inactive: [2] 0.091 | [4] 0.07 | [5] 0.062

TMEM41A (UniProt Q96HV5)
inactive: [1] 0.01 | [3] 0.06 | [4] -0.08

UBAP2L (UniProt F8W726)
inactive: [1] -0.05 | [4] 0.046

TRIM5 (UniProt Q9C035)
inactive: [2] 0.021 | [3] 0.023 | [4] 0.155 | [5] -0.004
